From PubChem BioAssay AID1159580 (chemical genetic matrix, 2015)
Among all 5,500 compounds or so, about 2,000 (36%) were called active. Roughly 18% stayed inconclusive and do not appear here. Cut-off read from the data, not from the text of the source: active = normalized growth mostly below about 0.91 (no sharp cut-off); inconclusive = no clear call, values can overlap the other calls; inactive = mostly above about 0.92. This is one part of the list.

Assay: chemical genetic growth profiling, strain panel (AID 1159580);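 note: tested at 20 µM; growth read once vehicle control cultures reached saturation at 30 °C; 1 = growth at the plate median or of vehicle wells; lower values mean less growth of the strain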
Details: S. cerevisiae deletion strains, growth OD
[1] = locus YHR030C, strain SLT2, active compounds read low
[2] = locus YHR079C, strain IRE1, active compounds read low
[3] = locus YJL095W, strain BCK1, active compounds read low
[4] = locus YJR066W, strain TOR1, active compounds read low
[5] = locus YLR113W, strain HOG1, active compounds read low
[6] = locus YNL183C, strain NPR1, active compounds read low
[7] = locus YOR231W, strain MKK1, active compounds read low
[8] = locus YPL256C, strain CLN2, active compounds read low

Measured: normalized growth

COc1cc2c3cc1Oc1c(OC)c(OC)cc4c1[C@@H](Cc1cccc(c1)Oc1ccc(c(O)c1)C[C@@H]3N(C)CC2)N(C)CC4
inactive: [1] 1.02 | [2] 1.01 | [3] 0.994 | [4] 0.984 | [5] 0.968 | [6] 0.983 | [7] 1.03 | [8] 1.07

COc1ccc2cc1Oc1ccc(cc1)C[C@H]1c3c(cc4c(c3Oc3cc5c(cc3OC)CCN(C)[C@@H]5C2)OCO4)CCN1C
inactive: locus YAL021C, strain ccr4, active compounds read low 1.01 | locus YAL026C, strain drs2, active compounds read low 1.01 | locus YAL030W, strain snc1, active compounds read low 0.989 | locus YBL061C, strain skt5, active compounds read low 1.01 | locus YBR009C, strain hhf1, active compounds read low 0.959 | locus YBR023C, strain chs3, active compounds read low 1.01 | locus YBR171W, strain sec66, active compounds read low 0.982 | locus YBR231C, strain swc5, active compounds read low 0.959 | locus YBR279W, strain paf1, active compounds read low 0.992 | locus YCL011C, strain gbp2, active compounds read low 1.01 | locus YCL016C, strain dcc1, active compounds read low 1.03 | locus YCL061C, strain MRC1, active compounds read low 0.984 | locus YCL069W, strain vba3, active compounds read low 0.969 | locus YCR088W, strain abp1, active compounds read low 0.987 | locus YDL005C, strain med2, active compounds read low 0.983 | locus YDL040C, strain nat1, active compounds read low 0.982 | locus YDR001C, strain nth1, active compounds read low 0.989 | locus YDR069C, strain doa4, active compounds read low 0.979 | locus YDR137W, strain rgp1, active compounds read low 1.1 | locus YDR159W, strain sac3, active compounds read low 0.875 | locus YDR195W, strain ref2 0.942 | locus YDR297W, strain sur2, active compounds read low 1 | locus YDR334W, strain swr1, active compounds read low 0.963 | locus YDR335W, strain msn5, active compounds read low 1.01 | locus YDR392W, strain spt3, active compounds read low 0.743 | locus YEL003W, strain gim4, active compounds read low 0.975 | locus YEL037C, strain rad23, active compounds read low 0.969 | locus YEL061C, strain CIN8 (second series), active compounds read low 0.98 | locus YER015W, strain faa2, active compounds read low 0.994 | locus YER016W, strain bim1, active compounds read low 1.06 | locus YER111C, strain swi4, active compounds read low 0.997 | locus YER155C, strain BEM2 (second series), active compounds read low 0.874 | locus YFR010W, strain ubp6, active compounds read low 0.966 | locus YGL167C, strain pmr1, active compounds read low 0.976 | locus YGL173C, strain kem1, active compounds read low 0.961 | locus YGL227W, strain vid30, active compounds read low 0.996 | locus YGL240W, strain doc1, active compounds read low 0.962 | locus YGL253W, strain hxk2, active compounds read low 1.01 | locus YHR013C, strain ard1, active compounds read low 0.964 | locus YHR027C, strain rpn1, active compounds read low 0.996 | [1] 1.03 | [2] 1.08 | locus YHR142W, strain chs7, active compounds read low 1.03 | locus YJL092W, strain hpr5, active compounds read low 0.988 | locus YJL095W, strain BCK1 (second series), active compounds read low 0.989 | [3] 1.03 | locus YJL115W, strain asf1, active compounds read low 0.974 | locus YJL129C, strain trk1, active compounds read low 1 | locus YJL154C, strain vps35, active compounds read low 0.986 | locus YJL164C, strain tpk1, active compounds read low 0.962 | locus YJL166W, strain qcr8, active compounds read low 0.955 | locus YJL187C, strain SWE1, active compounds read low 1.01 | [4] 0.987 | locus YKL160W, strain elf1, active compounds read low 1.05 | locus YKR026C, strain gcn3, active compounds read low 0.964 | locus YKR091W, strain srl3, active compounds read low 0.99 | locus YLL001W, strain dnm1, active compounds read low 0.959 | locus YLL026W, active compounds read low 0.999 | locus YLL041C, strain sdh2, active compounds read low 0.977 | locus YLR027C, strain aat2, active compounds read low 1 | [5] 1.07 | locus YLR221C, strain rsa3, active compounds read low 0.997 | locus YLR258W, strain gsy2, active compounds read low 1 | locus YLR262C, strain YPT6 (second series), active compounds read low 1.04 | locus YLR320W, strain mms22, active compounds read low 0.922 | locus YLR342W, strain FKS1, active compounds read low 1.02 | locus YLR357W, strain rsc2, active compounds read low 0.934 | locus YLR370C, strain arc18, active compounds read low 0.999 | locus YLR384C, strain iki3, active compounds read low 1 | locus YML120C, strain ndi1, active compounds read low 0.969 | locus YMR058W, strain fet3, active compounds read low 0.978 | locus YMR125W, strain sto1, active compounds read low 1 | locus YMR129W, active compounds read low 0.971 | locus YMR205C, strain PFK2, active compounds read low 0.973 | locus YMR231W, strain pep5, active compounds read low 0.985 | locus YNL071W, strain lat1, active compounds read low 0.982 | [6] 0.951 | locus YNL209W, strain ssb2, active compounds read low 0.99 | locus YNL248C, strain rpa49, active compounds read low 1.02 | locus YNL322C, strain KRE1 (second series), active compounds read low 1 | locus YNR049C, strain mso1, active compounds read low 1 | locus YOR001W, strain rrp6, active compounds read low 0.953 | locus YOR070C, strain gyp1, active compounds read low 1 | locus YOR080W, strain dia2, active compounds read low 0.977 | locus YOR083W, strain WHI5, active compounds read low 1 | locus YOR106W, strain vam3, active compounds read low 1.04 | [7] 1.06 | locus YOR265W, strain rbl2, active compounds read low 1 | locus YOR270C, strain vph1, active compounds read low 1.06 | locus YOR290C, strain snf2, active compounds read low 1.04 | locus YPL051W, strain arl3, active compounds read low 1.04 | locus YPL078C, strain atp4, active compounds read low 1.03 | locus YPL106C, strain sse1, active compounds read low 0.949 | locus YPL240C, strain hsp82, active compounds read low 0.985 | [8] 1.07
